Source: PubChem BioAssay
Rows were chosen to be rich in hits. Some 10% of all compounds tested hit in one or more screens of this group.
PNC assembly inh – perinucleolar compartment assembly inhibition. actives 3.1% (n = 140,000). activity change (PNC), negative = inhibition, % at 10 µM. PC3M PTB-GFP, PNC prevalence imaging, 16 h; stronger effect = lower value;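 active = readout at or below -70, meaning at least 70% loss of cells showing the perinucleolar compartment, a nuclear body marking cancer cells; inconclusive = readout between -30 and a set limit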;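 also: plate controls were DMSO wells for no effect and camptothecin positive control wells for full effect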
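PC3M cells stably expressing PTB-GFP, 750–1000 cells/well, treated 16 h at 37 °C with compound (23 nl of library stock), in duplicate. After paraformaldehyde fixation and Hoechst stain, imaged at 20x; PNC prevalence scored by image analysis.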
IMPase cell inh – membrane-permeable compound that blocks inositol monophosphatase; AID 901; P97697; CHO-M1 cells, IP1 accumulation, HTRF TR-FRET ratio; inhibition (IP1 accumulation), % at 46.1 µM; 120,000 tested, under 10 active; active = well fitted curve in the direction sought with a large enough effect in the signal ratio, not every such curve was filed as active; inconclusive = small, poorly fitted or top-dose-only effect, or a change in a side signal; inactive = no such curve, though single readings can be large or run the other way; the % refers to the signal ratio;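 also: cells stimulated with carbachol in lithium chloride buffer; plate controls were DMSO basal wells for no effect and reference inhibitor wells for full effect; higher means more IMPase inhibition seen as more IP1 and lower FRET ratio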
Target sequence (P97697 whole entry, looked up): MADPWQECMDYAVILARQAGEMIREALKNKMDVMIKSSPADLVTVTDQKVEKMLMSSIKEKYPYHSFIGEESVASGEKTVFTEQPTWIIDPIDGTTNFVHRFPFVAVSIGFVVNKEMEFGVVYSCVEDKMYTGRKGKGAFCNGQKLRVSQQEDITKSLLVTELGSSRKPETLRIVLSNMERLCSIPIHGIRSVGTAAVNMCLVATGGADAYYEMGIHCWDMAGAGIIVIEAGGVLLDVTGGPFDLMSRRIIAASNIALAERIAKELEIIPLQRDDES
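Measured: the HTRF emission ratio (665/620 nm) plus the 620 nm donor channel, each fitted to the Hill equation to give AC50. Cells were CHO-M1 given compounds up to 46 uM and a 30 min carbachol stimulation at 37C.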
ALDH1A1 block – ALDH1A1 (human) enzyme inhibition. P00352. Purified ALDH1A1, NADH fluorescence, propionaldehyde substrate. Potency, µM (doses to about 75.3 µM), inactives show at the highest dose activity, negative = inhibition, most hits filed as inhibitors. actives 7.3% (n = 220,000);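 also: potency is read from the fitted curve at half-maximal effect; plate controls were no enzyme wells and a reference inhibitor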
Luc counter – Kinase-Glo luciferase inhibition (counter-screen). Potency, µM (top dose mostly 38.3 µM), for inactives: top-dose activity change, negative = inhibition, actives largely listed as inhibitors. AID 1379. actives 0.28% (n = 200,000). Q27757. Kinase-Glo luciferase, ATP luminescence, 8 min; active = well fitted inhibition curve with a large enough effect; inconclusive = small, poorly fitted or top-dose-only effect; also: potency is read from the fitted curve at half-maximal effect; nearly all actives have a fitted effect of over 60% in size
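Luminescence was the read-out, taken after 8-minute incubation at ambient temperature. Luciferase turned over luciferin with 10 uM ATP in imidazole pH 7.2 buffer containing KCl, MgCl2, Tween 20 and BSA.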
HPGD inh – inhibitors of human 15-hydroxyprostaglandin dehydrogenase (HPGD). actives 4.3% (n = 150,000). Potency, µM, for inactives: at the highest dose activity change, negative = inhibition, hits mostly inhibitors. purified HPGD, NADH fluorescence kinetic, PGE2 substrate. P15428; also: potency is read from the fitted curve at half-maximal effect
Target sequence (P15428 whole entry, looked up): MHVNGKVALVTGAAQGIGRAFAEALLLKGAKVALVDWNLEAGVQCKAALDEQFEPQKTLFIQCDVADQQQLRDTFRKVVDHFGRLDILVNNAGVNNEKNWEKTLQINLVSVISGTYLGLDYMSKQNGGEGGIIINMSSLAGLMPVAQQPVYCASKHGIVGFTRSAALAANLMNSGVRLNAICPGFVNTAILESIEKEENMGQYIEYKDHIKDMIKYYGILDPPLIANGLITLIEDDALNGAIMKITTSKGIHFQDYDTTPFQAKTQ
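20 nM HPGD preincubated 15 min at room temperature with compound in 50 mM Tris-HCl pH 8, 0.01% Tween 20. Started with 1 mM NAD+ and 30 uM prostaglandin E2; NADH fluorescence (360/450 nm) read 5 times over 30-s intervals, last minus first.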
LMNA splice mod – changes lamin A minigene splicing in HeLa cells. actives 0.01% (n = 200,000). HeLa LMNA splicing GFP/RFP minigene ratio, 48 h. Potency, µM (top dose mostly 46.1 µM), inactives show at the top dose ratio change, negative = inhibition, most hits filed as inhibitors; active = well fitted inhibition curve with a large enough effect in the signal ratio, with a control signal flat, not every such curve was filed as active; inconclusive = small, poorly fitted or top-dose-only effect, or effect the other way, or a change in a side signal; the % refers to the signal ratio; also: potency is read from the fitted curve at half-maximal effect
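Read-out is the ratio of GFP to DsRed2 object intensity, acquired by 488 nm laser-scanning cytometry on HeLa lamin A-EGFP minigene reporter cells. Compound incubation 48 hrs at 37 °C in Opti-MEM with 2% FBS; DMSO 0.5% final.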
* hit, by the source's call; ? = inconclusive; nt = not tested or not shown; [ ] = remark or other dose. Unless noted, calls follow the shape of the dose curve; as a rule, active = well fitted inhibition curve with a large enough effect (not every such curve was filed as active); inconclusive = small, poorly fitted or top-dose-only effect, or another doubt; inactive = no such curve, though single readings can be large or run the other way. Unless noted, % is scaled to controls: 0 for no effect and ±100 for the full control effect.

SMILES	PNC assembly inh	IMPase cell inh	ALDH1A1 block	Luc counter	HPGD inh	LMNA splice mod
CCOC(=O)C1=C(C)OC(N)=C(C#N)C1c1ccc(C)s1 (stereo not given)	nt	nt	22.4µM*	4.1%	nt	?
O=C(N1CCCCCC1)n1c(Cc2ccccc2)nc2ccccc21	-118.8*	2.2	-7.3%	0.9%	-15.6%	-1.7%
COc1ccc(/C=N/NC(=O)c2[nH]c(C)c(C(=O)N/N=C/c3ccc(OC)cc3)c2C)cc1	?	8.1	3.1%	2.5%	-14.3%	-7.5%
C=C(C)C(O)C(CC/C=C(\C)C(=O)OCC)OC (stereo not given)	nt	nt	10.9%[13.5 µM]	nt	nt	nt
CC(C)(C)OC(=O)N1CCC(c2c(C(=O)NCCN3CCOCC3)cnn2-c2ccccc2)CC1	nt	nt	nt	nt	nt	18.0%[46 µM]
CCOc1cc(CNC(=O)c2ccc(C)c(NC(=O)c3nsc4ccccc34)c2)ccc1OC	nt	nt	nt	nt	nt	5.8%[46 µM]
O=C(O)/C=C/C(=O)Nc1ccc(Oc2ccc(NC(=O)/C=C/C(=O)O)cc2)cc1	40.5	nt	?	-0.6%	-8.5%	0.1%
O=C1/C(=C/c2ccccc2)CCCc2ccccc21	23.3	9.0	-9.3%	-5.1%	-0.9%	-6.8%
CN(CCOc1ccc(-c2ccn(S(=O)(=O)c3c(Cl)cccc3Cl)n2)cc1)c1ccccn1	11.5	11.4	0.9%	1.0%	-9.2%	3.4%
COc1cc(/C=C2/C(=O)NN(c3ccc(Cl)cc3)C2=O)ccc1OC(=O)c1ccco1	19.2	nt	?	1.3%	7.94µM*	-1.7%
Nc1nc2c(c(=O)[nH]1)N[C@H](CCNc1ccc(C(=O)O)cc1)CN2	nt	nt	-8.9%[13.5 µM]	-5.7%[7.66 µM]	-7.5%	nt
O=C(Nc1nc(-c2ccc3ccccc3c2)cs1)C1CCN(S(=O)(=O)c2cccs2)CC1	-87.3*	nt	-8.4%	1.8%	-8.7%	?
Cc1cc(/C=N/NC(=O)c2ccccn2)c(C)n1-c1cccc([N+](=O)[O-])c1	nt	nt	?	-2.1%	nt	13.8%[9.22 µM]
COc1ccc(C)cc1NC(=O)Cc1ccc(NC(=O)N2CCCCc3ccccc32)cc1	nt	nt	nt	nt	nt	-6.7%[46 µM]
CCN(CC)c1ccc(/C=C2/C(=O)ON=C2C)cc1	5.6	2.9	1.5µM*	-2.6%	-19.4%	-9.8%
O=[N+]([O-])c1cccc(Cl)c1NCCNS(=O)(=O)c1ccccc1	?	6.0	11.2µM*	5.2%	-24.2%	-3.1%
CCN(Cc1ccncc1)S(=O)(=O)c1ccc(C(C)=O)cc1	-3.3	10.7	7.94µM*	-4.7%	-28.8%	?
COc1ccc(-c2noc(CN3CCOCC3)n2)cc1OC	25.2	-6.0	22.4µM*	-1.6%	-1.7%	3.5%
COc1ccc(-c2nc3cnc(N4CCN(C)CC4)nc3n(CCC#N)c2=O)cc1	nt	nt	?	1.6%	?	nt
C[N+](C)(C)CCCSc1nc2ccccc2[nH]1	nt	nt	4.7%[13.5 µM]	-1.0%[7.66 µM]	-1.8%	nt
N#CCCn1c(=O)cnc2cnc(Oc3cccc(Cl)c3)nc21	nt	nt	1.6%	nt	nt	-7.7%
COc1ccc(NC(=O)CNc2cc(S(=O)(=O)N3CCOCC3)ccc2NCC2CCCO2)cc1 (stereo not given)	nt	nt	7.08µM*	-0.2%	nt	4.6%[46 µM]
Cc1ccc(C)c2[nH]c(=O)c(CN(Cc3ccco3)C(=S)NCC3CCCO3)cc12 (stereo not given)	nt	nt	20µM*	-2.6%	nt	-10.3%[46 µM]
CCOC(=O)c1cc(-c2ccccc2)sc1N	55.2	nt	11.2µM*	-0.2%	11.2µM*	-5.2%
CC1=C(C(=O)Nc2ccccc2C)C2(CCCCC2)C(C(N)=O)C(=S)N1 (stereo not given)	-85.4*	nt	-18.1%	1.6%	-16.9%	-2.5%
Cc1ccc(-c2nc3cc(Cl)ccc3o2)cc1NC(=O)c1cc2ccccc2o1	nt	-11.5	nt	nt	nt	nt
O=C(CSc1nc2ccc([N+](=O)[O-])cc2[nH]1)c1ccc2ccccc2c1	0.1	6.7	?	-1.5%	-6.5%	?
